Experiments:
Test in all cases: PBM binding z-score (relative to random genomic background probes); higher = stronger binding; sequences stand for … in GC…GCGATTGACAGCGTAGAATGAAGG
[1] = system: RARb homodimer (NR concentration 270 nM)
How it was run: (§1)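 Custom Agilent 4×180K protein-binding microarrays carried double-stranded probes. Their 34-nt variable regions held direct-repeat seeds, single-nucleotide variants, half-site ablations and random human genomic background sequences. Arrays were incubated 1 h with ligand-free nuclear receptor dimers in PBS pH 7.4, 2% milk, 0.02% Triton X-100, 1 mM DTT, 0.2 mg/mL BSA and 0.4 mg/ml salmon testes DNA. Antibodies against each partner (one per run) detected binding, and scanned fluorescence was regression-normalized. Binding z-scores use random background probes as reference.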

[2] = system: RARg:RXRa (NR concentration 270 nM, RXRa partner concentration 90 nM)
How it was run: as §1

[3] = system: RARg homodimer (NR concentration 270 nM)
How it was run: as §1

[4] = system: RXRa DBDmut IVT, anti-RXR (DBD mutation: RXRa K156A/R161A, NR concentration 90 nM)
How it was run: as §1

[5] = system: RXRa homodimer (NR concentration 180 nM)
How it was run: as §1

[6] = system: THRa:RXRa (NR concentration 90 nM, RXRa partner concentration 90 nM)
How it was run: as §1

[7] = system: THRa homodimer (NR concentration 90 nM)
How it was run: as §1

[8] = system: VDR homodimer (NR concentration 270 nM)
How it was run: as §1

Row | Sequence | PBM binding z-score [1] | PBM binding z-score [2] | PBM binding z-score [3] | PBM binding z-score [4] | PBM binding z-score [5] | PBM binding z-score [6] | PBM binding z-score [7] | PBM binding z-score [8]
1 | CCTAGTTGGTCAATGTCACACACGCTATAGGTAC | 1.52 | 1.07 | 1.59 | 1.04 | 0.701 | 0.639 | 0.635 | 0.802
2 | GGAACGAGGGCAAGTTGATGGCAGAGTTTGATGG | 1.59 | 1.66 | 1.92 | 2.1 | 1.05 | 1.34 | 0.188 | 1.5
3 | CGTCTAAGGTCAATGCTAGGTCAGTGAAAGCATT | 5.09 | 7.91 | 7.34 | 3.82 | 6.12 | 4.67 | 4.42 | 3.13
4 | CCTACTGGGCCAAGGTCCTTGATCAGTCAAAGCA | 0.00283 | -0.396 | -0.0984 | -1.13 | -0.463 | -0.0193 | -0.503 | -0.774
5 | TCTTGTAGATCAAGGAGGTTAAGAAAGCCTGAGT | 0.594 | 0.234 | -0.0688 | 0.581 | 0.685 | 0.835 | -0.069 | 0.29
6 | CCTAGCAGGCCAGGGTCACTCAAGCATTTCGCTT | 2.82 | 3.21 | 2.84 | 0.493 | 3.9 | 2.92 | 1.2 | 1.25
7 | CGTCAAAGTTCAACTAAGGTAGCGTAAAGCACGC | 4.16 | 5.74 | 6.39 | 4.42 | 4.96 | 5.06 | 0.699 | 4.01
8 | CGAACCAGGTCATCCAGGACAGTGAATACATTGA | 3.03 | 4.28 | 4.8 | 2.81 | 3.95 | 4.15 | 2.93 | 2.75
9 | CAAACTAGGTCACAGAGGTCAATGTCCGTGCGTA | 5.68 | 6.89 | 7.2 | 3.06 | 6.85 | 4.66 | 2.96 | 6.33
10 | AGAATGAGGTTATACGTACATCAGGGAAGAAAGT | 0.803 | 1.95 | 1.32 | 1.73 | 2.32 | 2.13 | 0.372 | 1.22
11 | ATCGAAAGATCGTGAGGTGAGTATACAGAAAGGC | -0.106 | 0.546 | 0.519 | -0.575 | 0.649 | 1.73 | 0.91 | -0.449
12 | CGAACAAGGTCAAGGACAGTGAATCTCCGCACGC | 4.07 | 6.08 | 6.35 | 3.61 | 6.26 | 4.03 | 2.93 | 2.3
13 | CCGAGTAGGTTATGGGGCATACAGGCAACGGTGA | 0.844 | 0.575 | 0.725 | -0.471 | 0.691 | 0.28 | -0.0646 | 0.0894
14 | TATACAGGGTCACAGGCCAGAGTACGAATGTCGA | 3.83 | 5.96 | 5.41 | 2.61 | 6.79 | 3.92 | 1.94 | 2.51
15 | GCTATTACTTGAAAGGGCAACCGAATGATTCTCG | 2.01 | 1.27 | 1.27 | 0.581 | 0.965 | 0.521 | -0.383 | -0.15
16 | GCTATTAGTTGAAAGGGCAAGCGAATGATTCTCG | 1.71 | 1.06 | 1.04 | 0.747 | 1.06 | 0.545 | -0.289 | 0.401
17 | TCTAGTTGGTCAAAGGTCACACATTCGAAATGCG | 5.15 | 6.77 | 5.76 | 1.62 | 7.57 | 4 | 2.07 | 2.42
18 | TCATATAGGTGAACAGGTGAAAGTCCGTAAGTTA | 1.38 | 1.52 | 1.13 | 1.68 | 1.75 | 1.13 | 0.464 | 0.153
19 | ACTAGCAGGCCAAGATTGGGTCACTCAAACAAAG | 1.97 | 1.63 | 1.37 | -0.534 | 0.621 | 1.84 | 0.533 | 0.0162
20 | CAAACTAGGTCACCGGAAGGTAAAAGTCCGCATG | 3.46 | 5.33 | 5.29 | 1.61 | 3.87 | 3.69 | 1.84 | 1.01
21 | GCGACTGGGGGATCAGCAGGTTACCATAACTTAA | 0.909 | 0.837 | 0.34 | 0.58 | 1 | 1.67 | 0.806 | 0.0827
22 | ATACCAAGGTGACCGTGAGGTCGTTGATACTAAC | 2.9 | 3.36 | 1.96 | 0.82 | 2.27 | 3.74 | 3.08 | 2.81
23 | TCTCGGAGGACACGAAGGTCAGACCTTTCCAGAG | 3.98 | 3.27 | 3.81 | 1.03 | 1.94 | 3.08 | 1.21 | 1.44
24 | TTACCAAGGTGAGTTGAGGTCGTTGATCCAACTC | 1.84 | 1.33 | 1.18 | 0.713 | 1.56 | 4.72 | 2.28 | 2.18
25 | CCGACTGGGGCAAAGTTACCATAACGCACAGCCA | -0.231 | 0.149 | 0.374 | 0.41 | 0.344 | -0.336 | -0.499 | -0.275
26 | TCTATTAGTCGATTAGGGCAACCGAAACAGCGGA | 0.367 | 0.53 | 0.468 | 0.914 | 0.681 | 0.811 | 0.361 | 0.0266
27 | TCGAGTAGGTTACCAATGGTGCATTCAGCTTTCT | -0.0825 | 0.138 | 0.0849 | 0.244 | 0.365 | -0.118 | -0.617 | -0.499
28 | CGTCCAAGGTTAAAGGTCAGTGAAGAGATGACGG | 4.52 | 6.38 | 5.4 | 2.09 | 8.31 | 3.84 | 0.929 | 1.46

— the supplement of paper PMC6555819
